# According to PubChem BioAssay (Tox21):
# Several values for one entry are separate records, joined by “and”; a condition that tells them apart may be missing. Identical values can stand only once. Records with an inconclusive call do not appear. Where a call stands in place of a potency, no number is given. More than one record can exist for a structure, and the calls need not agree. Activity calls are given as the source filed them. Calls come from the whole dose curve; as a rule, active = well fitted curve in the direction sought with a large enough effect in the repeat runs; inconclusive = weak or mixed curves; inactive = no such curve, though single readings can be large; an effect the other way counts as inactive or inconclusive. Residues, ends and D or L forms follow the SMILES beside them.
# How the values were obtained:
# [1] = Caspase-3/7 induction in CHO-K1 cells by small molecules, qHTS cell viability counter screen (AID 1346979); note: nearly all actives have a fitted effect of over 35% in size; note: potency is the fitted concentration of half-maximal effect
# How it was run: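 Wild-type CHO-K1 cells were seeded at 1,500 per well, rested 5hr at 37 C, then exposed to compounds in DMSO. After 16hr, CellTiter-Fluor reagent was added and fluorescence read 1hr later as the viability measure.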
# [2] = Caspase-3/7 induction in CHO-K1 cells by small molecules, qHTS assay (AID 1346980); note: nearly all actives have a fitted effect of over 15% in size
# How it was run: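 Luminescent Caspase-Glo 3/7 read (30min, room temperature) quantified apoptosis induction. Cells were wild-type CHO-K1, treated with compound for 17hr at 37 C and 5% CO2.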
# [3] = Caspase-3/7 induction in HepG2 cells by small molecules, qHTS cell viability counter screen (AID 1346981); note: nearly all actives have a fitted effect of over 30% in size; note: potency is the fitted concentration of half-maximal effect
# How it was run: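 Wild-type HepG2 cells (2,000/well) were allowed to settle for 5 hr at 37 C, 5% CO2, then dosed with compounds in DMSO by pin transfer. After 16 hr at 37 C, CellTiter-Fluor was added and fluorescence read 1 hr later.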
# [4] = target: Nuclear receptor subfamily 1 group I member 2 (Homo sapiens) (UniProt O75469); assay: Human pregnane X receptor (PXR) small molecule agonists, qHTS assay (AID 1346982); note: nearly all actives have a fitted effect of over 35% in size; note: potency is the fitted concentration of half-maximal effect
# How it was run: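 PXR-Luc HepG2 cells (CYP3A4 promoter-driven luciferase) were seeded in medium with 5% charcoal-stripped FBS, left 5 hr at 37 C, then exposed to compounds in DMSO for 24 hr. Luminescence was read after ONE-Glo addition.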
# [5] = target: Nuclear receptor subfamily 1 group I member 2 (Rattus norvegicus) (UniProt Q9R1A7); assay: Rat pregnane X receptor (rPXR) activation by small molecules, qHTS assay (AID 1346983); conditions: rPXR luciferase reporter cells, One-Glo luminescence, 24 h; stronger effect = higher value; note: nearly all actives have a fitted effect of over 20% in size
# How it was run: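 Luminescent readout (One-Glo luciferase, 30 min room temperature) followed 24 hr compound treatment at 37 C of rPXR cells plated 2,000 per well and preincubated 5hr; qHTS format with compounds delivered in DMSO.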
# [6] = target: Nuclear receptor subfamily 1 group I member 2 (Homo sapiens) (UniProt O75469); assay: CYP3A4 induction through human pregnane X receptor (PXR) by small molecules, qHTS assay (AID 1346984); note: nearly all actives have a fitted effect of over 40% in size
# How it was run: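 DPX-2 cells (HepG2 co-transfected with PXR and CYP3A4 promoter-luciferase) treated with compounds 24 h at 37C; luciferin-IPA CYP3A4 substrate 3uM final added for 3 h, then One-Glo; luminescence read. qHTS format.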
# [7] = target: Nuclear receptor subfamily 1 group I member 2 (Homo sapiens) (UniProt O75469); assay: Human pregnane X receptor (PXR) activation by small molecules, qHTS assay (AID 1346985); note: nearly all actives have a fitted effect of over 40% in size; note: potency is the fitted concentration of half-maximal effect
# How it was run: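 DPX-2 cells (HepG2 co-transfected with a PXR response element and a CYP3A4-promoter luciferase construct) were seeded at 2,000 per well, rested 5 hr at 37C, then exposed to DMSO-dissolved compounds for 24 hr. Activation was read as luciferase luminescence.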
# [8] = target: Cytochrome P450 2D6 (Homo sapiens) (UniProt P10635); assay: Cytochrome P450 Family 2 Subfamily D Member 6 (CYP2D6) small molecule antagonists: luciferase reporter qHTS assay (AID 1671196); note: nearly all actives have a fitted effect of over 50% in size; note: potency is the fitted concentration of half-maximal effect; for activity change, negative = inhibition: series mostly up to about 120 µM
# How it was run: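 CYP2D6 enzyme–substrate mix was held with compound for 10 min at room temperature, then NADPH regeneration solution was added and the reaction ran 1 h at room temperature. Luciferin product was detected by luminescence after 20 min with detection reagent.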
# [9] = target: Cytochrome P450 2C19 (Homo sapiens) (UniProt P33261); assay: Cytochrome P450 Family 2 Subfamily C Member 19 (CYP2C19) small molecule antagonists: luciferase reporter qHTS assay (AID 1671197); note: nearly all actives have a fitted effect of over 65% in size; note: potency is the fitted concentration of half-maximal effect; for activity change, negative = inhibition: series mostly up to about 120 µM
# How it was run: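 Enzyme-substrate mix with proluciferin substrate (P450-Glo CYP2C19 system) preincubated with compounds 10 min at room temperature; NADPH regeneration solution added, 37C for 1 h; detection reagent stops reaction, luminescence read after 20 min. Ketoconazole positive control.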
# [10] = target: Cytochrome P450 2C9 (Homo sapiens) (UniProt P11712); assay: Cytochrome P450 Family 2 Subfamily C Member 9 (CYP2C9) small molecule antagonists: luciferase reporter qHTS assay (AID 1671198); note: nearly all actives have a fitted effect of over 50% in size; note: potency is the fitted concentration of half-maximal effect; for activity change, negative = inhibition: series mostly up to about 120 µM
# How it was run: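 Enzyme-substrate mix preincubated with compound 10 min at room temperature; reaction started with NADPH regeneration solution, 1 h 37C. Luminescent luciferin product read after 20 min detection reagent.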
# Sequence of Cytochrome P450 2C19 (Homo sapiens) (P33261 whole entry, looked up): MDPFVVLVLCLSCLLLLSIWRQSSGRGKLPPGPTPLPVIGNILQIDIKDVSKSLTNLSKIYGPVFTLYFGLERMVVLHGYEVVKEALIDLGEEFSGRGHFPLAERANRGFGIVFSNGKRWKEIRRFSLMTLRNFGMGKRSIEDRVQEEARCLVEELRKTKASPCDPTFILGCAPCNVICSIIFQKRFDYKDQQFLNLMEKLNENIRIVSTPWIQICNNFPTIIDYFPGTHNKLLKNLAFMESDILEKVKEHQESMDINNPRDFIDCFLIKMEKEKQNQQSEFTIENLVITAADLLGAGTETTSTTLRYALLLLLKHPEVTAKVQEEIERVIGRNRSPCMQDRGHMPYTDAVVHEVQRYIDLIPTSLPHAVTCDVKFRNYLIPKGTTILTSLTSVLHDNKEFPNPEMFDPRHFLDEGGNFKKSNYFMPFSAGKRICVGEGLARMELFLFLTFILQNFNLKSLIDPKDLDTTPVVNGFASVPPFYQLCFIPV
# Sequence of Nuclear receptor subfamily 1 group I member 2 (Rattus norvegicus) (Q9R1A7 whole entry, looked up): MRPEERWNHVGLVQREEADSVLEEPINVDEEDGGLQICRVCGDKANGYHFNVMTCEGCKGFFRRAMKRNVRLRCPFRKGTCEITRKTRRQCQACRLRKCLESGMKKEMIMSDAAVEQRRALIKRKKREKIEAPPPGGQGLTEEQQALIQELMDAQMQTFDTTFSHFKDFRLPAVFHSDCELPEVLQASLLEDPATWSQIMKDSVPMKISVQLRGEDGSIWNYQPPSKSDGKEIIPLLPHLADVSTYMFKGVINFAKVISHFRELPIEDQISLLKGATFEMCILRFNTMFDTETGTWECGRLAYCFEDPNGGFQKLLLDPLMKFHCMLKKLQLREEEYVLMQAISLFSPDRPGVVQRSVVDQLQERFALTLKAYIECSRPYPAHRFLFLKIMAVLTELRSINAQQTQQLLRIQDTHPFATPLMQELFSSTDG
# Sequence of Cytochrome P450 2D6 (Homo sapiens) (P10635 whole entry, looked up): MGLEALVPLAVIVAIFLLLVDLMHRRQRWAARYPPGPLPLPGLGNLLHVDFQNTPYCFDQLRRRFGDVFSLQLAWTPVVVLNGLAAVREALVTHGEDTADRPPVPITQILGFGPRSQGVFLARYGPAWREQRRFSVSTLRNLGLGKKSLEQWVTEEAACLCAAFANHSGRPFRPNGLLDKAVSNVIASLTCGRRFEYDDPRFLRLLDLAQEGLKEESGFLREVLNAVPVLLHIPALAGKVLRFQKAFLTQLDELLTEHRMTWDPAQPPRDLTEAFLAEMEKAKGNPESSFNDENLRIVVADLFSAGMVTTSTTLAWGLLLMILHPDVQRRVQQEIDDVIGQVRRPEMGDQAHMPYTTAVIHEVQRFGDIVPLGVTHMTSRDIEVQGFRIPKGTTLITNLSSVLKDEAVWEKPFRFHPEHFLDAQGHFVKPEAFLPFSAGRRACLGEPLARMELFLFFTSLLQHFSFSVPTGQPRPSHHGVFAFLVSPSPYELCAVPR
# Sequence of Nuclear receptor subfamily 1 group I member 2 (Homo sapiens) (O75469 whole entry, looked up): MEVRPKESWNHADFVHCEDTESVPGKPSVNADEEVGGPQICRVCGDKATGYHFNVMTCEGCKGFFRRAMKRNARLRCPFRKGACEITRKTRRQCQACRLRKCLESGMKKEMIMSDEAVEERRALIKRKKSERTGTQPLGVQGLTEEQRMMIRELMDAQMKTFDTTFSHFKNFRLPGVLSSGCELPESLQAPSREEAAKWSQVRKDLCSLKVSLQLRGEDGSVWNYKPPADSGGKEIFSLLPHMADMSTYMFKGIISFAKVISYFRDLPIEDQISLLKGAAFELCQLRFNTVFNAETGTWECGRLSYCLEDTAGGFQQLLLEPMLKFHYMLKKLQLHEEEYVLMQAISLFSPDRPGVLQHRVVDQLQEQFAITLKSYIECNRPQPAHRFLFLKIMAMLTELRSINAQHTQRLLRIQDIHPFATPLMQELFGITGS
# Sequence of Cytochrome P450 2C9 (Homo sapiens) (P11712 whole entry, looked up): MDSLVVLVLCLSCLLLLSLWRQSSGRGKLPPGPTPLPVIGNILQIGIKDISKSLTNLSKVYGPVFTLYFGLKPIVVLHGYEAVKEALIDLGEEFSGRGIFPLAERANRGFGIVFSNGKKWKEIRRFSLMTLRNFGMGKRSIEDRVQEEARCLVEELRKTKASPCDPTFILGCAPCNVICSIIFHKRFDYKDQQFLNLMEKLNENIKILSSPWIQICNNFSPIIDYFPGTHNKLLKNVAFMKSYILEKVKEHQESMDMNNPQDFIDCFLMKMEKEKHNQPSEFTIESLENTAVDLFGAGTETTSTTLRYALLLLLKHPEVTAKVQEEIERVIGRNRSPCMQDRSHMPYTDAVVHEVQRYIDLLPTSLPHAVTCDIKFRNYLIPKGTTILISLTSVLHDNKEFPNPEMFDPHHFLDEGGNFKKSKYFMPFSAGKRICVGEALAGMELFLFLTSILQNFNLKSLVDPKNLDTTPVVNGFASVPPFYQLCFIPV
SMILES,Potency [1],outcome [2],Potency [3],Potency [4],max activation [5],outcome [6],Potency [7],Potency [8],Potency [9],Potency [10],"activity change, negative = inhibition [9]"
CC1(C)[C@@H]2CC[C@@]1(C)C(=O)C2,inactive,inactive,inactive,inactive,-1.13% (inactive),inactive,inactive,inactive,inactive,inactive,–
O=C(c1ccccc1)c1ccccc1,–,inactive,inactive,–,–,–,–,–,–,–,–
OCCc1ccccc1,inactive,inactive,inactive,inactive,–,–,–,inactive,inactive,inactive,–
O=c1cc[nH]c(=S)[nH]1,inactive,inactive,inactive,61.5 µM (active) and inactive,-8.7% (inactive),inactive,inactive,inactive,28.5 µM (active) and inactive,40.2 µM (active) and inactive,–
CC(=O)OCC(COC(C)=O)OC(C)=O,inactive,inactive,inactive,inactive and 4.33 µM (active),3.67% (inactive),inactive,inactive,inactive,inactive,inactive,–
NC(N)=NC(=O)c1nc(Cl)c(N)nc1N,inactive,inactive,inactive,69 µM (active) and 50.4 µM (active) and inactive,–,–,–,inactive,inactive,inactive,–
CCC1(c2ccccc2)C(=O)NCNC1=O,inactive,inactive,inactive,inactive,–,–,–,inactive,inactive,inactive,–
O=C(O)CCC(=O)O,inactive,inactive,inactive,inactive,-3.42% (inactive),inactive,inactive,inactive,inactive,inactive,–
CCOc1ccc(NC(=O)CC(C)O)cc1 (stereo not given),inactive,inactive,inactive,inactive,0.554% (inactive),inactive,inactive,32.1 µM (active) and inactive,inactive,inactive,–
CCCCC(CC)COC(=O)/C=C/c1ccc(OC)cc1 (stereo not given),inactive,inactive,inactive,inactive,–,inactive,inactive,inactive,39.8 µM (active) and 25.2 µM (active) and 24.5 µM (active),19.9 µM (active) and 12.6 µM (active) and 11 µM (active),–
Nc1ccc(C(=O)O)cc1,inactive,inactive,inactive,inactive,-4.61% (inactive),inactive,inactive,inactive,inactive,inactive,–
NS(=O)(=O)c1cc(C(=O)O)c(NCc2ccco2)cc1Cl,inactive,inactive,inactive,inactive,–,–,–,–,–,–,–
NC(=O)NC1NC(=O)NC1=O (stereo not given),inactive,inactive,inactive,–,-1.54% (inactive),–,–,35.2 µM (active) and inactive,inactive,inactive,–
OC(Cn1cncn1)(Cn1cncn1)c1ccc(F)cc1F,–,inactive,inactive,inactive,-1.17% (inactive),inactive,inactive,22.7 µM (active) and inactive,–,–,–
CC(C)(Oc1ccc(C2CC2(Cl)Cl)cc1)C(=O)O (stereo not given),inactive,inactive,inactive,inactive,-3.49% (inactive),inactive,inactive,inactive,inactive,30.5 µM (active) and 22.4 µM (active) and 15.5 µM (active),–
CC(O)CO (stereo not given),inactive,inactive,inactive,inactive,1.42% (inactive),inactive,inactive,inactive and 1.56 µM (active),inactive,inactive,–
O=NO,–,inactive,inactive,–,–,–,–,–,–,–,–
CCCNC(=O)NS(=O)(=O)c1ccc(Cl)cc1,inactive,inactive,inactive,inactive,–,–,–,inactive,inactive,39.7 µM (active) and 35.6 µM (active),–
Nc1ccn([C@H]2CC[C@@H](CO)O2)c(=O)n1,inactive,inactive,inactive,inactive,–,–,–,inactive,78.3 µM (active) and inactive,inactive,–
NNC(=O)c1ccncc1,inactive,inactive,inactive,inactive,–,–,–,40 µM (active) and inactive,15.9 µM (active) and 2.97 µM (active) and 17.4 µM (active),35.7 µM (active) and 13.3 µM (active),–
Cn1cc[nH]c1=S,inactive,inactive,inactive,–,-0.0972% (inactive),–,inactive,inactive,inactive,inactive and 71 µM (active),–

SMILES,Potency [1],outcome [2],Potency [3],Potency [4],max activation [5],outcome [6],Potency [7],Potency [8],Potency [9],Potency [10],"activity change, negative = inhibition [9]"
CC(=O)Nc1nnc(S(N)(=O)=O)s1,inactive,inactive,inactive,inactive,–,–,–,inactive,inactive,inactive,–
O=C(O)C(=O)O,inactive,inactive,inactive,inactive,–,–,–,inactive,81 µM (active),inactive,-11.9% [at 10.5 µM] (inactive)
CC(C)[C@@H]1CC[C@@H](C)C[C@H]1O,inactive,inactive,inactive,31 µM (active) and inactive,-1.21% (inactive),inactive,inactive,inactive,inactive,inactive,–
O=C(O)c1cccnc1,inactive,inactive,inactive,–,–,–,–,–,–,–,–
Cc1ccc(S(=O)(=O)NC(=O)NN2CCCCCC2)cc1,–,inactive,inactive,–,–,–,–,–,–,–,–
CCCC(O)C(CC)CO (stereo not given),inactive,inactive,inactive,inactive,-6.82% (inactive),inactive,inactive,inactive,inactive,inactive,–
CCCCOC(=O)CC(CC(=O)OCCCC)(OC(C)=O)C(=O)OCCCC,inactive,inactive,inactive,6.68 µM (active) and 12.3 µM (active) and 13.7 µM (active),0.822% (inactive),–,25.1 µM (active),inactive,2.19 µM (active) and 4.04 µM (active) and 3.56 µM (active),2.75 µM (active) and 2.86 µM (active) and 2.52 µM (active),–
Cc1noc(NS(=O)(=O)c2ccc(N)cc2)c1C,inactive,inactive,inactive,inactive,–,–,–,inactive,inactive,inactive,–
O=c1ccc2ccccc2o1,inactive,inactive,inactive,inactive,–,inactive,inactive,inactive,inactive,inactive,–
Oc1ccc(/C=C/c2cc(O)cc(O)c2)cc1,69.2 µM (active) and 61.1 µM (active),inactive,inactive,61.7 µM (active) and 30.6 µM (active) and 29.8 µM (active),-1.25% (inactive),inactive,–,–,–,–,–
Cc1ccc(O)cc1,inactive,inactive,inactive,–,–,–,–,–,–,–,–
Cc1cn([C@H]2C[C@H](N=[N+]=[N-])[C@@H](CO)O2)c(=O)[nH]c1=O,15.8 µM (active) and inactive,inactive,inactive,inactive,-3.59% (inactive),inactive,inactive,inactive,41.1 µM (active) and 39.9 µM (active) and inactive,63.3 µM (active) and inactive,–
COC(=O)[C@H](Cc1ccccc1)NC(=O)[C@@H](N)CC(=O)O (H-Asp-Phe-OMe),inactive,inactive,inactive,inactive,-3.24% (inactive) and -1.16% (inactive),inactive,inactive,inactive,inactive,inactive,–
N=C(N)c1ccc(OCCCCCOc2ccc(C(=N)N)cc2)cc1,54.2 µM (active) and inactive,inactive,inactive,68.2 µM (active) and 32.8 µM (active) and inactive,–,–,–,–,inactive,–,–
Nc1ccc(S(=O)(=O)Nc2nccs2)cc1,inactive,inactive,inactive,inactive,–,–,–,inactive,inactive,inactive,–
O=C(O)c1cc(N=Nc2ccc(S(=O)(=O)Nc3ccccn3)cc2)ccc1O,–,inactive,27.4 µM (active) and 48.6 µM (active) and 23.7 µM (active),inactive,-4.4% (inactive),inactive,inactive,inactive,56.6 µM (active) and inactive,14.2 µM (active) and 17.8 µM (active) and 8.71 µM (active),–
CCCN(CCC)S(=O)(=O)c1ccc(C(=O)O)cc1,–,inactive,inactive,–,–,–,–,inactive,inactive,inactive,–
CC(O)C(=O)O (stereo not given),–,inactive,inactive,inactive,-1.38% (inactive),inactive,inactive,inactive and 11 µM (active),inactive and 81.1 µM (active),inactive,–
c1ccc2[nH]ccc2c1,–,inactive,inactive,inactive,-4.01% (inactive),inactive,inactive,inactive,49.4 µM (active) and inactive,35 µM (active) and inactive,–
Cc1ccc(C)c(OCCCC(C)(C)C(=O)O)c1,–,inactive,inactive,inactive,–,–,–,inactive,50.6 µM (active) and 56.4 µM (active) and inactive,31.9 µM (active) and 35.6 µM (active) and 17.4 µM (active),–
